Bioassay records as filed in PubChem BioAssay.
An excerpt weighted towards active compounds, which were near 4.1% of everything screened.
DAX1 inh-1 = inhibitors of DAX1 repression of SF-1 activated StAR promoter; hit rate 1.1% among 370,000; HEK293T StAR-luciferase reporter, SF-1/DAX-1 repression relief; inhibition, % at 6.8 µM;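 active means inhibition above the mean over all tested compounds plus 3 SD, cut at about 3.6% in these data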;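 further: higher inhibition means more luminescence from relief of DAX-1 repression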
hgDAF12 agonist = hgDAF-12 agonism, primary luciferase screen. HEK293 GAL4-hgDAF12 UAS-luciferase reporter, agonist luminescence; normalized to butyrate control. AID 687014. activation, % at 6.8 µM. hit rate 1.8% among 370,000;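 active means activation above a cutoff set at the mean of all screened compounds plus 3 SD, cut at about 10% in these data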
DAX1 inh-2 = inhibits human nuclear receptor DAX1; hit rate 0.99% among 340,000; AID 504766; HEK293 Gal4-DAX1 luciferase reporter, luminescence; P51843; inhibition, % at 6.75 µM;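 active means inhibition above the mean over all tested compounds plus 3 SD, cut at about 4.2% in these data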;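 further: inhibition shows as a rise in luminescence from relieved DAX1 repression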
Target sequence (P51843 207-470 limits assumed): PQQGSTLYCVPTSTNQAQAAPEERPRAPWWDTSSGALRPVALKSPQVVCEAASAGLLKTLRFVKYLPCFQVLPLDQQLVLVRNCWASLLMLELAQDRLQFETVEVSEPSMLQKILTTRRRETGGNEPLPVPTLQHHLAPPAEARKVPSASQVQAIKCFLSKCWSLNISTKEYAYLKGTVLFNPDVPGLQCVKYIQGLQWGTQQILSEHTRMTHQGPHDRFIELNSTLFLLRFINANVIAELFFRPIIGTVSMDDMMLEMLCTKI
hcDAF-12 act = H. contortus DAF-12 activation, primary screen. HEK293 hcDAF-12 lit1-tk-luc reporter, luminescence; 0% DMSO, 100% Δ7-dafachronic acid. activation, % at 6.8 µM. hit rate 1.4% among 370,000. AID 652067;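 active means activation above the mean of all tested compounds plus 3 SD, cut at about 5.5% in these data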
ssDAF12 agonist = activators of S. stercoralis DAF-12 nuclear receptor. HEK293 ssDAF-12/GRIP1 lit1-tk-luc reporter, luminescence; % of 3 µM dafachronic acid response. activation, % at 6.8 µM. hit rate 1% among 370,000;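 active means activation above the mean over all tested compounds plus 3 SD, cut at about 0.9% in these data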
A number is an active result.

How did COC(=O)[C@]1(C#N)CC(=O)N(C(C)C)[C@@H]1c1ccccc1 do in these assays?
DAX1 inh-1: inactive; hgDAF12 agonist: inactive; hcDAF-12 act: inactive; ssDAF12 agonist: inactive

What do the screens show for `Cc1ccc(NC2SC(=O)N(CC(=O)O)C2=O)cc1` (stereo unspecified)?
DAX1 inh-1: inactive; hgDAF12 agonist: inactive; DAX1 inh-2: inactive; hcDAF-12 act: inactive; ssDAF12 agonist: 1.2

How did CNC(C)C#Cc1ccc2c(=O)c3cc(C)c(C)cc3oc2c1 (stereo unspecified) do in these assays?
DAX1 inh-1: inactive; hgDAF12 agonist: 11; DAX1 inh-2: inactive; hcDAF-12 act: inactive; ssDAF12 agonist: inactive

How did Cn1cc(Br)c(C(=O)Nc2nccs2)n1 do in these assays?
DAX1 inh-1: inactive; hgDAF12 agonist: inactive; DAX1 inh-2: inactive; hcDAF-12 act: 5.6; ssDAF12 agonist: inactive

How did O=C(NN=C1CCCCC1)c1ccccc1-n1cccc1 do in these assays?
DAX1 inh-1: inactive; hgDAF12 agonist: inactive; DAX1 inh-2: inactive; hcDAF-12 act: inactive; ssDAF12 agonist: inactive

Results for Cc1nc(N2CCN(C(=O)C3CCCCC3)CC2)c2c3c(sc2n1)CCCC3 ?
hgDAF12 agonist: inactive; hcDAF-12 act: inactive; ssDAF12 agonist: inactive

What do the screens show for `C/C(=N/O)c1ccccn1`?
DAX1 inh-1: inactive; hgDAF12 agonist: inactive; DAX1 inh-2: inactive; hcDAF-12 act: inactive; ssDAF12 agonist: inactive

How did COC(=O)[C@]12C[C@H](CC(=O)NCc3cccc(C(F)(F)F)c3)C(=O)N(Cc3cccc4ccccc34)C1=C[C@H](C(C)(C)C)O[C@@H]2C do in these assays?
DAX1 inh-1: inactive; hgDAF12 agonist: inactive; hcDAF-12 act: inactive; ssDAF12 agonist: inactive

What do the screens show for `O=C(Nc1ccc(NC(=O)C23CC4CC(CC(C4)C2)C3)cn1)c1ccco1`?
DAX1 inh-1: inactive; hgDAF12 agonist: 11; DAX1 inh-2: inactive; hcDAF-12 act: inactive; ssDAF12 agonist: inactive

How did O=C(CCC(=O)c1cccs1)c1cccs1 do in these assays?
DAX1 inh-1: inactive; hgDAF12 agonist: 12; DAX1 inh-2: inactive; hcDAF-12 act: inactive; ssDAF12 agonist: inactive

Results for CCOC(=O)C1CCN(C(=O)c2ccc3c(=O)n4nc(Nc5ccccc5OC)sc4nc3c2)CC1 ?
DAX1 inh-1: inactive; hgDAF12 agonist: inactive; DAX1 inh-2: inactive; hcDAF-12 act: inactive; ssDAF12 agonist: inactive

Results for Nc1c(C(=O)OCC(=O)NCc2ccccc2)[nH]c(=O)[nH]c1=O ?
DAX1 inh-1: inactive; hgDAF12 agonist: inactive; DAX1 inh-2: 7.9; hcDAF-12 act: inactive; ssDAF12 agonist: inactive

How did CCN(CC)S(=O)(=O)c1ccc(C(=O)NC(=S)N2CCCCC2C)cc1 (stereo unspecified) do in these assays?
DAX1 inh-1: inactive; hgDAF12 agonist: inactive; DAX1 inh-2: inactive; hcDAF-12 act: inactive; ssDAF12 agonist: inactive

What do the screens show for `Cc1ccc(S(=O)(=O)N2CCC(NC(=O)OC(C)C)CC2)cc1`?
DAX1 inh-1: inactive; hgDAF12 agonist: inactive; DAX1 inh-2: inactive; hcDAF-12 act: inactive; ssDAF12 agonist: inactive

What do the screens show for `Cc1cc(N)ncc1[N+](=O)[O-]`?
DAX1 inh-1: inactive; hgDAF12 agonist: inactive; DAX1 inh-2: 4.2; hcDAF-12 act: inactive; ssDAF12 agonist: inactive

Results for Cc1ccc(N2C(=O)c3ccccc3C2Nc2ccccc2F)nc1 (stereo unspecified) ?
DAX1 inh-1: inactive; hgDAF12 agonist: 13; DAX1 inh-2: inactive; hcDAF-12 act: inactive; ssDAF12 agonist: inactive

How did Cc1cc(C)n2nc(SC(C)C(=O)N3CC(C)OC(C)C3)nc2n1 (stereo unspecified) do in these assays?
DAX1 inh-1: inactive; hgDAF12 agonist: inactive; DAX1 inh-2: inactive; hcDAF-12 act: inactive; ssDAF12 agonist: inactive

What do the screens show for `Cc1cccc(-c2cccc3c4c([nH]c23)[C@@H]2C[C@H](N(C)C(=O)c3ccco3)[C@H]([C@H](C)O)CN2CC4)c1`?
DAX1 inh-1: inactive; hgDAF12 agonist: inactive; hcDAF-12 act: inactive; ssDAF12 agonist: inactive

Results for Cc1ccc(N=CC=C2OC(C)(C)C(C)(C)O2)cc1 ?
DAX1 inh-1: inactive; hgDAF12 agonist: inactive; DAX1 inh-2: inactive; hcDAF-12 act: 5.7; ssDAF12 agonist: inactive

How did COC(=O)c1ccccc1NC(=O)CS(=O)(=O)Cc1nc(-c2ccc(C)cc2)oc1C do in these assays?
DAX1 inh-1: inactive; hgDAF12 agonist: inactive; DAX1 inh-2: inactive; hcDAF-12 act: inactive; ssDAF12 agonist: 1.1

Results for O=C(COC(=O)c1cncc(Br)c1)Nc1ccc(N2CCCCC2)cc1 ?
DAX1 inh-1: inactive; hgDAF12 agonist: inactive; DAX1 inh-2: inactive; hcDAF-12 act: inactive; ssDAF12 agonist: 1.8

What do the screens show for `COc1ccc(CN2C(=O)CCCC2(C)c2nnnn2-c2c(C)cccc2C)cc1OC` (stereo unspecified)?
DAX1 inh-1: inactive; hgDAF12 agonist: inactive; hcDAF-12 act: inactive; ssDAF12 agonist: inactive

How did Cc1ccc(C(=O)NCCC(=O)N2CCCC2)cc1 do in these assays?
DAX1 inh-1: inactive; hgDAF12 agonist: 13.1; DAX1 inh-2: 6.1; hcDAF-12 act: inactive; ssDAF12 agonist: inactive

How did Cc1ccc2c(c1)-c1c(cnn1CC(=O)NCCc1ccc(Cl)cc1)CO2 do in these assays?
DAX1 inh-1: inactive; hgDAF12 agonist: inactive; hcDAF-12 act: inactive; ssDAF12 agonist: inactive

What do the screens show for `O=C(O)Cc1nn(Cc2ccc(Cl)cc2)c(=O)c2ccccc12`?
DAX1 inh-1: inactive; hgDAF12 agonist: inactive; DAX1 inh-2: 9.0; hcDAF-12 act: inactive; ssDAF12 agonist: inactive

Results for Cn1c(=O)oc2cc(S(=O)(=O)N3CCN(C(=O)C4CCCO4)CC3)ccc21 (stereo unspecified) ?
DAX1 inh-1: inactive; hgDAF12 agonist: inactive; hcDAF-12 act: inactive; ssDAF12 agonist: inactive

Results for CCCCCc1c(C)[nH]c2nc3ccccc3n2c1=O ?
DAX1 inh-1: inactive; hgDAF12 agonist: inactive; DAX1 inh-2: inactive; hcDAF-12 act: inactive; ssDAF12 agonist: inactive

Results for O=C(Nc1ccc(OCC(=O)N2CCOCC2)cc1)Nc1cccc(Cl)c1 ?
DAX1 inh-1: inactive; hgDAF12 agonist: inactive; DAX1 inh-2: inactive; hcDAF-12 act: inactive; ssDAF12 agonist: inactive

How did COC(=O)C1C(c2ccccc2)NC(=O)NC1(O)C(F)(F)Cl (stereo unspecified) do in these assays?
DAX1 inh-1: inactive; hgDAF12 agonist: inactive; DAX1 inh-2: 4.7; hcDAF-12 act: inactive; ssDAF12 agonist: inactive

Results for CCCC1CCC2(CCCN2CCOC(=O)Nc2ccc(Br)cc2)CC1 (stereo unspecified) ?
hgDAF12 agonist: inactive; hcDAF-12 act: inactive; ssDAF12 agonist: inactive

What do the screens show for `O=C(Nc1cccc(O)c1)c1cc(-c2ccco2)on1`?
DAX1 inh-1: inactive; hgDAF12 agonist: 11; DAX1 inh-2: inactive; hcDAF-12 act: inactive; ssDAF12 agonist: inactive

Results for N#CCC[C@@H]1CC[C@]2(CCCN(C(=O)c3cccnc3)C2)O1 ?
DAX1 inh-1: inactive; hgDAF12 agonist: inactive; hcDAF-12 act: inactive; ssDAF12 agonist: inactive

How did Cc1ccc(CSc2ccc(-c3cccs3)nn2)cc1 do in these assays?
DAX1 inh-1: inactive; hgDAF12 agonist: inactive; DAX1 inh-2: inactive; hcDAF-12 act: inactive; ssDAF12 agonist: inactive
